From PubChem BioAssay (Tox21)
Records with an inconclusive call do not appear. Entries that show only a call come without a potency. Activity calls are given as the source filed them. Unless noted, calls come from the whole dose curve; as a rule, active = well fitted curve in the direction sought with a large enough effect in the repeat runs; inconclusive = weak or mixed curves; inactive = no such curve, though single readings can be large; an effect the other way counts as inactive or inconclusive. Positions of bridges follow the written chain, without caps; N, C: chain ends. Non-standard residues stand in square brackets, D forms with d. Residues, ends and D or L forms follow the SMILES beside them. *: point of attachment. X2 = CC[C@H](C)CCCCC(=O)*; Orn = NCCC[C@H](N)C(=O)O; Dab = NCC[C@H](N)C(=O)O; Mpa = O=C(O)CCS

Columns and labels:
[1] = qHTS assay to test for compound auto fluorescence at 535 nm (green) in HEK293 cells (AID 720680)
[2] = qHTS assay to test for compound auto fluorescence at 460 nm (blue) in HEK293 cell free culture (AID 720681)
Procedure, shortened: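 Test compounds were pinned into cell-free culture medium (DMEM with 10% FBS) and fluorescence was read directly at Ex/Em 405/460 nm. Signals were expressed as fluorescence equivalents of triamterene, with DMSO vehicle as control.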

[3] = qHTS assay to test for compound auto fluorescence at 535 nm (green) in HEK293 cell free culture (AID 720682)
Procedure, shortened: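 Fluorescein serves as the green reference fluorophore; each compound's intrinsic emission at 535 nm (excitation 485 nm) is reported as an equivalent amount of that dye, measured in serum-containing DMEM without cells.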

[4] = qHTS assay to test for compound auto fluorescence at 590 nm (red) in HEK293 cell free culture (AID 720683)
Procedure, shortened: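 Tox21 10K library compounds were pinned into cell-free DMEM with 10% FBS and fluorescence was read at excitation 540 nm. Activity is expressed as Rose Bengal sodium equivalency.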

[5] = qHTS assay to test for compound auto fluorescence at 590 nm (red) in HepG2 cell free culture (AID 720684)
Procedure, shortened: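 Red fluorescence (540 nm excitation, 590 nm emission) was measured after compound transfer into cell-free MEM supplemented with 10% FBS. Values are equivalencies against Rose Bengal sodium.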

[6] = qHTS assay to test for compound auto fluorescence at 460 nm (blue) in HepG2 cell free culture (AID 720685)
Procedure, shortened: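 Compound (23 nL) or DMSO pinned into cell-free MEM with 10% FBS; blue fluorescence read at 405/460 nm excitation/emission, expressed as auto-fluorescence equivalency to triamterene.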

[7] = qHTS assay to test for compound auto fluorescence at 535 nm (green) in HepG2 cell free culture (AID 720686)
[8] = qHTS assay to test for compound auto fluorescence at 460 nm (blue) in HepG2 cells (AID 720687)
Procedure, shortened: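 Cells (2,000/well in MEM with 10% FBS) attached overnight at 37 C, then were exposed to compound or DMSO for 1 hr at 37 C, 5% CO2. Fluorescence read at Ex/Em 405/460 nm, expressed as triamterene-equivalent signal.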

[9] = target: Glucocorticoid receptor (Homo sapiens) (UniProt P04150); assay: qHTS assay to identify small molecule agonists of the glucocorticoid receptor (GR) signaling pathway (AID 720691; active = well fitted activation curve with a large enough effect in the signal ratio in the repeat runs, not every such curve was filed as active; the % refers to the signal ratio); conditions: GR-bla HeLa, beta-lactamase reporter ratio, 18 h; activation: at 62.4 µM (top of the series)
Glucocorticoid receptor (Homo sapiens), sequence (P04150 whole entry, looked up): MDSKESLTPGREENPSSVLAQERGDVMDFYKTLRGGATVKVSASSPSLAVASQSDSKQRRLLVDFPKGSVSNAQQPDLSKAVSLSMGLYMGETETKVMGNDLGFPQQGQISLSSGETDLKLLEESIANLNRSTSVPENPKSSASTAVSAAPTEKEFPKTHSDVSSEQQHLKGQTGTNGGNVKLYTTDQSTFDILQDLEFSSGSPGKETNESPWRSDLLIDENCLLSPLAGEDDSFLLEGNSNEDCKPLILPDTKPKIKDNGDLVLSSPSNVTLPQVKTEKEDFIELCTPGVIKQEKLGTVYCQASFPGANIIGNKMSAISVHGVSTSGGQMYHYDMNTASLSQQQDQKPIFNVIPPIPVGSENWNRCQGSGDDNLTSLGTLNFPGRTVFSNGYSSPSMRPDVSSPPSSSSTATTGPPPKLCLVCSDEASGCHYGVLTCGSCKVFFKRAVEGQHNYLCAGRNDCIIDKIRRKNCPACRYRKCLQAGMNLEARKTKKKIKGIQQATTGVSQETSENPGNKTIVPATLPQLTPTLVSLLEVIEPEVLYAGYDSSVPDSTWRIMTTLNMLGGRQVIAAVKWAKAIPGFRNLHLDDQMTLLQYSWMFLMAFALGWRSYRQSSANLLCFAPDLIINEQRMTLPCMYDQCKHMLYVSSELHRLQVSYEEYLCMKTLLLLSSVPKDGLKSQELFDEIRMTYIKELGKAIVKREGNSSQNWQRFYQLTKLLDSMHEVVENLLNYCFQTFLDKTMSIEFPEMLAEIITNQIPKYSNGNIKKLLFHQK
Procedure, shortened: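 qHTS in GR-bla HeLa cells: 4 h settling at 37 C/5% CO2, 18 h compound incubation at 37 C, 2 h LiveBLAzer B/G FRET substrate at room temperature, fluorescence intensity measured.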

[10] = qHTS assay to identify small molecule antagonists of the glucocorticoid receptor (GR) signaling pathway - cell viability counter screen (AID 720693); note: nearly all actives have a fitted effect of over 55% in size
[11] = qHTS assay for identifying genotoxic compounds that show differential cytotoxicity against isogenic chicken DT40 cell lines with known DNA damage response pathways - wild type cell line (AID 743012); note: nearly all actives have a fitted effect of over 60% in size; note: potency is the fitted concentration of half-maximal effect
Procedure, shortened: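 First, wild type DT40 cells were plated at 300 per well and equilibrated about 0.5 h at 37 C/5% CO2. Next, compounds in DMSO were added and exposure lasted 40 h. Finally, CellTiter-Glo was added for 30 min at room temperature and luminescence recorded.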

[12] = qHTS assay for identifying genotoxic compounds that show differential cytotoxicity against isogenic chicken DT40 cell lines with known DNA damage response pathways - Rad54/Ku70 mutant cell line (AID 743015); note: nearly all actives have a fitted effect of over 60% in size; note: potency is the fitted concentration of half-maximal effect
[13] = qHTS assay to identify small molecule antagonists of the androgen receptor (AR) signaling pathway - cell viability counter screen (AID 743033; note: nearly all actives have a fitted effect of over 45% in size)
[14] = qHTS assay to identify small molecule antagonists of the androgen receptor (AR) signaling pathway using the MDA cell line - cell viability counter screen (AID 743041; note: nearly all actives have a fitted effect of over 45% in size; note: potency is the fitted concentration of half-maximal effect)
Procedure, shortened: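 MDA-kb2 AR-luc human breast carcinoma cells (MMTV-luciferase, AR/GR responsive) were treated with compounds plus R1881 agonist for 16 h at 37 °C. Viability was read as CellTiter-Fluor fluorescence in the same wells as the reporter assay.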

[15] = target: Androgen receptor (Homo sapiens) (UniProt P10275); assay: qHTS assay to identify small molecule antagonists of the androgen receptor (AR) signaling pathway (AID 743035; active = well fitted inhibition curve with a large enough effect in the signal ratio in the repeat runs, not every such curve was filed as active; the % refers to the signal ratio; note: potency is the fitted concentration of half-maximal effect)
Androgen receptor (Homo sapiens), sequence (P10275 whole entry, looked up): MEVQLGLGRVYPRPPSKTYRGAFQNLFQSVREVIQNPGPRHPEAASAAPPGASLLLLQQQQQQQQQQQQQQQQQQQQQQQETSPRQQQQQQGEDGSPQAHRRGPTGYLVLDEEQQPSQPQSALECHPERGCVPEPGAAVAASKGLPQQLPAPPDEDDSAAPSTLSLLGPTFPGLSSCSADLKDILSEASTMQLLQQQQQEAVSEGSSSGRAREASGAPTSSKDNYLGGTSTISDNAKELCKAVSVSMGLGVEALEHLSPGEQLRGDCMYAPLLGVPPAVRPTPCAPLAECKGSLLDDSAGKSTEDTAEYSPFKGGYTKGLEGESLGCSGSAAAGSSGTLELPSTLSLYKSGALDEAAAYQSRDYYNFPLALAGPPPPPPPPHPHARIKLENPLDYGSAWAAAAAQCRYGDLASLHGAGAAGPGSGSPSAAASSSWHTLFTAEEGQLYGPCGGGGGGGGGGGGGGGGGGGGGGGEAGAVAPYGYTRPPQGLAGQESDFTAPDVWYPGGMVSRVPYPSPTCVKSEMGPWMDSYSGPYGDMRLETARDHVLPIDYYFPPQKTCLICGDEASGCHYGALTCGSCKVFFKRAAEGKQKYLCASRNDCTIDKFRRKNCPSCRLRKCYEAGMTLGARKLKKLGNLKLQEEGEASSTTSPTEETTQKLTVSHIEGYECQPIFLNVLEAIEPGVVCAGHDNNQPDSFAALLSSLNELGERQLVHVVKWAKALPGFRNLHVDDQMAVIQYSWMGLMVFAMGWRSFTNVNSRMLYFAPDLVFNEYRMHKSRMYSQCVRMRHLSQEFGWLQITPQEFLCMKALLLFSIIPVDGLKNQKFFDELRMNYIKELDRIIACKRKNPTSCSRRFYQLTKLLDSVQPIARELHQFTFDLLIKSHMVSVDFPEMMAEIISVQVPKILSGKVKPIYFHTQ
Procedure, shortened: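 Beta-lactamase FRET read (2 h RT incubation with LiveBLAzer B/G) following 16 h of compound plus R1881 treatment of AR-UAS-bla HEK293 cells, which had been pre-incubated 4 h at 37C.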

[16] = target: Androgen receptor (Homo sapiens) (UniProt P10275); assay: qHTS assay to identify small molecule agonists of the androgen receptor (AR) signaling pathway using the MDA cell line (AID 743040; note: nearly all actives have a fitted effect of over 20% in size)
Procedure, shortened: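 MDA-kb2 breast carcinoma cells stably carrying an MMTV-driven luciferase reporter (AR- and GR-responsive) were seeded and held 5 h at 37C, 0% CO2, then exposed to compounds in DMSO for 16 h. Luminescence was read 30 min after ONE-Glo addition.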

[17] = target: Androgen receptor (Homo sapiens) (UniProt P10275); assay: qHTS assay to identify small molecule antagonists of the androgen receptor (AR) signaling pathway using the MDA cell line (AID 743042; note: nearly all actives have a fitted effect of over 55% in size)
Procedure, shortened: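 MDA-kb2 cells (human breast carcinoma, stably carrying an MMTV-luciferase reporter responsive to AR and GR) were plated at 3,000 cells/well and preincubated 5 hr at 37C, then given compound plus R1881 agonist for 16 h. ONE-Glo luminescence was read.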

[18] = qHTS assay for identifying genotoxic compounds that show differential cytotoxicity against isogenic chicken DT40 cell lines with known DNA damage response pathways - Rev3 mutant cell line (AID 743014); note: nearly all actives have a fitted effect of over 55% in size; note: potency is the fitted concentration of half-maximal effect
[19] = target: Androgen receptor (Homo sapiens) (UniProt P10275); assay: qHTS assay to identify small molecule agonists of the androgen receptor (AR) signaling pathway (AID 743036; active = well fitted activation curve with a large enough effect in the signal ratio in the repeat runs, with a control signal flat, not every such curve was filed as active; the % refers to the signal ratio)
Procedure, shortened: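 Fluorescence from a beta-lactamase FRET substrate served as read-out in AR-UAS-bla GripTite HEK293 cells. Cells were treated with DMSO-dissolved compounds for 16 h at 37C, then with LiveBLAzer B/G substrate for 2 h at room temperature.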

SMILES	Potency [1]	Potency [2]	Potency [3]	Potency [4]	Potency [5]	outcome [6]	Potency [7]	outcome [8]	Potency [9]	Potency [10]	Potency [11]	Potency [12]	Potency [13]	Potency [14]	Potency [15]	Potency [16]	Potency [17]	Potency [18]	Potency [19]
CS(=O)(=O)NC(=O)CCC/C=C\C[C@H]1C(=O)C[C@@H](O)[C@@H]1/C=C/[C@H](O)COc1ccccc1	inactive	inactive	inactive	inactive	inactive	inactive	inactive	inactive	inactive	inactive	inactive	inactive	inactive	inactive					
CC[C@]1(O)CC2CN(CCc3c([nH]c4ccccc34)[C@@](C(=O)OC)(c3cc4c(cc3OC)N(C)[C@H]3[C@@](O)(C(N)=O)[C@H](O)[C@]5(CC)C=CCN6CC[C@]43[C@@H]65)C2)C1 (some centres undefined)	inactive	inactive	inactive	inactive	inactive	inactive	inactive	inactive	inactive	inactive	47.3 nM (active)	59.6 nM (active)	inactive	inactive	213 nM (active)	inactive	inactive		
CC[C@H](C)CCCCC(=O)N[C@@H](CCN)C(=O)N[C@H](C(=O)N[C@@H](CCN)C(=O)N[C@H]1CCNC(=O)[C@H]([C@@H](C)O)NC(=O)[C@H](CCN)NC(=O)[C@H](CCN)NC(=O)[C@H](CC(C)C)NC(=O)[C@@H](CC(C)C)NC(=O)[C@H](CCN)NC1=O)[C@@H](C)O (X2-[Dab]T[Dab][Dab][Dab][dL]L[Dab][Dab]T; lactam 4-C)	inactive	inactive	inactive	inactive	inactive	inactive	inactive	inactive	inactive	inactive	inactive		inactive	inactive				inactive	
C=C[C@]1(C)C[C@@H](OC(=O)CSC(C)(C)CNC(=O)[C@H](N)C(C)C)[C@]2(C)[C@H](C)CC[C@]3(CCC(=O)[C@H]32)[C@@H](C)[C@@H]1O	inactive	inactive	inactive	inactive	inactive	inactive	inactive	inactive	inactive	inactive	188 nM (active)	376 nM (active)				inactive		335 nM (active)	
Cc1cc(-c2ccc(N=Nc3c(S(=O)(=O)O)cc4cc(S(=O)(=O)O)cc(N)c4c3O)c(C)c2)ccc1N=Nc1c(S(=O)(=O)O)cc2cc(S(=O)(=O)O)cc(N)c2c1O	inactive	inactive	inactive	inactive	inactive	inactive	inactive	inactive	inactive	inactive	9440 nM (active)	10600 nM (active)		13300 nM (active)				7500 nM (active)	
CCOc1ccc(C[C@H]2NC(=O)CCSSC[C@@H](C(=O)N3CCC[C@H]3C(=O)N[C@@H](CCCN)C(=O)NCC(N)=O)NC(=O)[C@H](CC(N)=O)NC(=O)[C@H]([C@@H](C)O)NC(=O)[C@H]([C@@H](C)CC)NC2=O)cc1 ([Mpa][dY](Et)ITNCP[Orn]G-NH2; disulfide 1-6)	inactive	inactive	inactive	inactive	inactive	inactive	inactive	inactive	inactive	inactive	inactive	inactive	inactive	inactive		inactive	inactive		inactive
C=CCSSSCC=C	inactive	inactive	inactive	inactive	inactive	inactive	inactive	inactive	inactive	inactive	inactive	inactive		inactive				inactive	
